# Experimental data as given in PubChem BioAssay.
# Several values for one entry are separate records, joined by “and”; a condition that tells them apart may be missing. Identical values can stand only once. Results filed as inconclusive are left out. Activity calls are given as the source filed them. Unless noted, no cut-off is given here; in the data, nearly all actives have AC50 up to about 26 µM.
# Experiments:
# [1] = stimulators of insulin release from INS-1E, primary screen, cell-based, 5 mM glucose, NPC library (AID 1117329;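 active = compound raises insulin release from rat beta cells at 5 mM glucose, no numeric limit stated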; note: reference of the scale not given here); conditions: rat INS-1E insulin secretion, at 10 µM, stronger effect = higher value
# [2] = growth inhibition of GSK3B-pretreated HCT116 cells – cell-based, CellTiter-Glo, 0.2 to 20 µM (AID 1117336;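 active = compounds lowering colon cancer cell viability after pretreatment blocking the GSK3B kinase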); conditions: HCT116 viability after GSK3B inhibitor, at 20 µM, stronger effect = higher value
# [3] = inhibition of endothelial tube formation, primary screen, imaging, VEGF stimulated, CD31 staining, tube area, NPC library (AID 1117340;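 active = compound that reduces growth-factor-driven endothelial tube area in a mixed cell culture, no cutoff stated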); conditions: VEGF-stimulated ADSC/ECFC co-culture, at 10 µM, stronger effect = higher value
# [4] = GLP1 release stimulators, primary, NCI-H716, NPC library (AID 1117341;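 active = compound raises GLP1 secretion from the human gut endocrine cells, with no numeric limit stated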; note: reference of the scale not given here); conditions: NCI-H716 cells, at 10 µM, stronger effect = higher value
# [5] = HCT116 colon cancer cell growth inhibition, primary screen, CellTiter-Glo luminescence, NPC library (AID 1117342;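 active = compounds that lower survival of HCT116 colon cancer cells in the luminescence readout, no numeric limit stated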); conditions: at 20 µM (top of the series)
# [6] = reduced SW480 viability measured with CellTiter-Glo, NPC library, primary (AID 1117343;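 active = compounds that lower viability of the colon cancer cells in the luminescence readout, with no numeric limit stated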); conditions: CellTiter-Glo luminescence; at 20 µM (top of the series) unless noted
# [7] = NPC library primary testing for decreased DLD-1 cell viability via CellTiter-Glo (AID 1117346;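 active = compounds that lower survival of DLD-1 colon cancer cells in the luminescence readout, no cutoff given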); conditions: DLD-1 viability, CellTiter-Glo luminescence; at 20 µM (top of the series)
# [8] = viability loss in pontine glioma line – cell-based, SU-DIPG-XVII, MIPE5.0, CellTiter-Glo, qHTS, dose response (AID 1347060); conditions: CellTiter-Glo ATP luminescence;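 for AC50: cells exposed to compound for 48 hours before viability readout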
# [9] = viability loss in pontine glioma line – cell-based, SU-DIPG-XIII, MIPE4.0, CellTiter-Glo, qHTS, dose response (AID 1347061; cut-off not given, nearly all actives have AC50 up to about 37 µM;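 note: cells exposed to compound for 48 hours before readout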); conditions: CellTiter-Glo ATP luminescence
# [10] = viability loss in pontine glioma line – cell-based, SU-DIPG-XXV, MIPE5.0, CellTiter-Glo, qHTS, dose response (AID 1347065); conditions: CellTiter-Glo ATP luminescence;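 note: cells exposed to compound for 48 hours before ATP readout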
# [11] = JHH-DIPG-1 glioma cell viability, MIPE5.0 library, CellTiter-Glo luminescence, qHTS (AID 1347067); conditions: JHH-DIPG-1 glioma viability, CellTiter-Glo ATP luminescence;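 note: cells exposed to compound for 48 hours before readout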
# [12] = growth inhibition of DIPG cells – cell-based, MIPE5.0 library, qHTS (AID 1347068; cut-off not given, nearly all actives have IC50 up to about 30 µM); conditions: SU-DIPG-XXV viability
# [13] = chitosan synthesis blockers in C. neoformans – flow cytometry, Cibacron Brilliant Red staining (AID 1347148; call rule not given here;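 note: compound exposure lasted three days at 37 degrees C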); conditions: Cryptococcus neoformans chitosan, stronger effect = lower value; at 10 µM unless noted
# [14] = growth inhibition, single agent or in combination, cell-based, chromothripsis tumors, cisplatin or BGB combos (AID 1671449; in the data active = inhibition above about 80%;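 note: cells exposed for 96 hours; 0% = vehicle DMSO and 100% = killing by high DMSO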); conditions: LFS_MB_P medulloblastoma cells
# [15] = growth inhibition, single agents and combos, ICB984, cell-based, cisplatin or BGB combos, synergistic combos for chromothripsis tumors (AID 1671451; call rule not given here;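 note: cells exposed for 96 hours before readout; 0% = vehicle DMSO and 100% = killing by high DMSO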); conditions: ICB984 medulloblastoma cells, drug combinations, stronger effect = higher value
# [16] = target: ATP-dependent translocase ABCB1 (Homo sapiens) (UniProt P08183); test: P-glycoprotein substrate transport blockade – cell-based (AID 377; in the data active = fluorescence slope change above about 50%); conditions: MDR1-expressing cells, fluorescent substrate accumulation slope; stronger effect = higher value; concentration not given here
# [17] = GFP-Q80 aggregate reduction, neuronal-like cells, cell-based, NGF-treated PC12, GFPQ80 (AID 1614); conditions: PC12 NGF-treated GFP-polyQ80 inclusion reduction;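 note: lower means fewer inclusions and 0 means no inclusions at all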
# [18] = tested on: Neuropilin-2 / VEGF-C interaction (human); test: small molecules blocking Neuropilin-2/VEGF-C interaction – biochemical, microplate binding format, z-score (AID 743281; call rule not given here); conditions: microplate NRP2/VEGF-C binding assay; stronger effect = lower value
# [19] = viability loss in pontine glioma line – cell-based, SU-DIPG-IV, MIPE4.0, CellTiter-Glo, qHTS, dose response (AID 1347063; cut-off not given, nearly all actives have AC50 up to about 30 µM;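 note: compound exposure lasted 48 hours before the viability readout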); conditions: CellTiter-Glo ATP luminescence
# [20] = viability loss in pontine glioma line – cell-based, SU-DIPG-XIII, MIPE5.0, CellTiter-Glo, qHTS, dose response (AID 1347064; cut-off not given, nearly all actives have AC50 up to about 23 µM); conditions: CellTiter-Glo ATP luminescence
# Chain of ATP-dependent translocase ABCB1 (Homo sapiens) (P08183 whole entry, looked up): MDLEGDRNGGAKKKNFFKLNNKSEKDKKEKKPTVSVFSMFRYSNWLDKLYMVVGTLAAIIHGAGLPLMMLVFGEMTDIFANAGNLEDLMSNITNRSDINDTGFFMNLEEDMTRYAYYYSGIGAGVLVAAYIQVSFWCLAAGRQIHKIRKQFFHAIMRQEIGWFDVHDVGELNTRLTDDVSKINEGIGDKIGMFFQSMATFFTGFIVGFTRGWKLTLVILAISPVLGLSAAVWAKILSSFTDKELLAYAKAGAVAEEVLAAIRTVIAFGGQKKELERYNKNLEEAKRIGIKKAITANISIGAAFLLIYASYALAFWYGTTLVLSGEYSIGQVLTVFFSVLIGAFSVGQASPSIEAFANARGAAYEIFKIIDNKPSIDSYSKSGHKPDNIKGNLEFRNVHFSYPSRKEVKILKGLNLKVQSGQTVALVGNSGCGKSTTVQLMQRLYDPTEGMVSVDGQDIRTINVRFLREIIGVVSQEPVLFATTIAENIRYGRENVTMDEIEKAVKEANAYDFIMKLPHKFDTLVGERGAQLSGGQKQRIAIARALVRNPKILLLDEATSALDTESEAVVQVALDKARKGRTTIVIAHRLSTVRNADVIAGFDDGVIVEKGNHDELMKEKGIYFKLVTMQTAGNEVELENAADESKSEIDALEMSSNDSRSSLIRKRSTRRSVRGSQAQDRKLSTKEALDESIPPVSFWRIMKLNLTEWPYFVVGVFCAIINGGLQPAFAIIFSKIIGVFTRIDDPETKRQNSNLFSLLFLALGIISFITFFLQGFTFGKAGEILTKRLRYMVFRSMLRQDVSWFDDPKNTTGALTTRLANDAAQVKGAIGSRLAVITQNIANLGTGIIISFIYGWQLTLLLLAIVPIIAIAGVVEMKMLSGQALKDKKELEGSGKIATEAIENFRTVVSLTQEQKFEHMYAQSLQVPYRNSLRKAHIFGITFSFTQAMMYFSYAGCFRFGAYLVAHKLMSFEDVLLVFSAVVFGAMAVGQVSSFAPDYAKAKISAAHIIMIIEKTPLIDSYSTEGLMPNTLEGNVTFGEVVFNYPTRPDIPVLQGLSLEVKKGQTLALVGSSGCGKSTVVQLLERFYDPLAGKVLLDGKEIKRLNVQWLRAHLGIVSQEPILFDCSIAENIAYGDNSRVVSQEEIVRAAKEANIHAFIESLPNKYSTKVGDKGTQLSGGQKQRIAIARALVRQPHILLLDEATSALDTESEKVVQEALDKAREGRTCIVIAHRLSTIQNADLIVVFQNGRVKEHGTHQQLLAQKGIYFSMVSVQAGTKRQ
smiles,measurement,setting,value
O=C(O)CCn1c2c(c3ccccc31)C[C@H](NS(=O)(=O)c1ccc(F)cc1)CC2,insulin secretion stimulation,[1],0.95% (inactive)
same,viability decrease,[2],8.7% (inactive)
same,tube area decrease,[3],-6.1% (inactive)
same,GLP1 secretion stimulation,[4],-0.3% (inactive)
same,inhibition of viability,[5],5.1% (inactive)
same,viability decrease (inhibition),[6],-25.4% (inactive)
same,viability decrease (inhibition),[7],-0.3% (inactive)
same,outcome,[8],inactive
same,outcome,[9],inactive
same,outcome,[10],inactive
same,outcome,[11],inactive
same,outcome,[12],inactive
CC1=C(/C=C/C(C)=C/C=C/C(C)=C\C(=O)O)C(C)(C)CCC1,fold fluorescence,[13],5.81 (inactive)
CN(C)c1nc(N(C)C)nc(N(C)C)n1,inhibition,"[14]; at 0.5 µM, stronger effect = higher value",-34.2% (inactive) and -27.6% (inactive)
same,inhibition,"[14]; measured here: combination with BGB IC20, at 0.005 µM",-17.9% and -27.7%
same,inhibition,"[14]; measured here: combination with BGB IC40, at 0.005 µM",-17.9% and -14.9%
same,inhibition,"[14]; measured here: combination with BGB IC40, at 0.05 µM",-9.42% and -37.8%
same,inhibition,"[14]; measured here: combination with cisplatin, at 0.5 µM, stronger effect = higher value",-34.2% and -25.4%
same,inhibition,"[14]; measured here: combination with cisplatin, at 5 µM, stronger effect = higher value",-44.4% and -48.3%
same,inhibition,"[15]; BGB IC20 combo, at 0.005 µM",-31.6% and 0.139%
same,inhibition,"[15]; BGB IC40 combo, at 0.005 µM",-11.1% and -14.4%
same,inhibition,"[15]; BGB IC40 combo, at 0.05 µM",-16% and -10.6%
same,inhibition,[15]; at 0.5 µM,-16.4% (inactive) and -22.8% (inactive)
same,inhibition,"[15]; cisplatin combo, at 0.05 µM",-16% and -14.5%
same,inhibition,"[15]; cisplatin combo, at 0.5 µM",-23.9% and -10.7%
same,inhibition,"[15]; cisplatin combo, at 5 µM",-16.8% and 0.591%
same,inhibition,"[15]; measured here: 5 uM single agent, at 5 µM",-7.32% and -28.4%
CN(C)CCC(c1ccc(Cl)cc1)c1ccccn1 (centres undefined),fluorescence slope change,[16],220% (active)
same,inclusion score,[17],2
same,z-score,[18],0.208 (inactive)
CNCCC=C1c2ccccc2CCc2ccccc21,fluorescence slope change,[16],145% (active)
O=C(O[C@@H]1Cc2c(O)cc(O)cc2O[C@@H]1c1cc(O)c(O)c(O)c1)c1cc(O)c(O)c(O)c1,z-score,[18],2.31 (inactive)
CC(=O)O[C@]1(C(C)=O)CC[C@H]2[C@@H]3C[C@H](C)C4=CC(=O)CC[C@]4(C)[C@H]3CC[C@@]21C,outcome,[19],inactive
same,outcome,[11],inactive
same,outcome,[12],inactive
Cn1cc[nH]c1=S,fluorescence slope change,[16],21.6% (inactive)
same,inclusion score,[17],2
COc1ccc2c3c1O[C@H]1C[C@@H](O)C=C[C@@]31CCN(C)C2,fluorescence slope change,[16],9.8% (inactive)
same,inclusion score,[17],2
same,z-score,[18],0.00606 (inactive)
same,outcome,[9],inactive
same,outcome,[19],inactive
CCCC1O[C@@H]2C[C@H]3[C@@H]4CCC5=CC(=O)C=C[C@]5(C)[C@H]4[C@@H](O)C[C@]3(C)[C@]2(C(=O)CO)O1 (some centres undefined),fluorescence slope change,[16],56.9% (active)
COc1ccc(-c2oc3c(CC=C(C)C)c(O[C@@H]4O[C@H](CO)[C@@H](O)[C@H](O)[C@H]4O)cc(O)c3c(=O)c2O[C@@H]2O[C@@H](C)[C@H](O)[C@@H](O)[C@H]2O)cc1,z-score,[18],0.976 (inactive)
CC(CCc1ccccc1)NCC(O)c1ccc(O)c(C(N)=O)c1 (centres undefined),inclusion score,[17],2
CC[C@H](C)C(=O)O[C@H]1CCC=C2C=C[C@H](C)[C@H](CC[C@@H]3C[C@@H](O)CC(=O)O3)[C@H]21,z-score,[18],-1.1 (inactive)
same,AC50,[8],6.61 µM (active)
same,AC50,[11],23.5 µM (active)
CC(=O)N=c1sc(S(N)(=O)=O)nn1C,fluorescence slope change,[16],65.4% (active)
same,inclusion score,[17],2
CC(C)[N+]1(C)C2CCC1CC(OC(=O)C(CO)c1ccccc1)C2 (centres undefined),outcome,[19],inactive
C[C@H](CCC(=O)O)[C@H]1CC[C@H]2[C@@H]3[C@@H](O)C[C@@H]4C[C@H](O)CC[C@]4(C)[C@H]3CC[C@]12C,outcome,[8],inactive
same,outcome,[19],inactive
same,outcome,[10],inactive
same,outcome,[11],inactive
same,outcome,[12],inactive
CN=C(N)NCCC[C@H](N)C(=O)O,z-score,[18],-0.991 (inactive)
Cc1ccc(N(CC2=NCCN2)c2cccc(O)c2)cc1,fluorescence slope change,[16],72.4% (active)
same,inclusion score,[17],2
same,outcome,[8],inactive
same,outcome,[9],inactive
same,outcome,[20],inactive
same,outcome,[10],inactive
same,fold fluorescence,[13],4.52 [at 177.7 µM] (inactive)
